# Whole data set: some 33,000 sequences, median “e-score” near -0.05, cut for the highest 2% near 0.38. For the sample, the highest values were picked, then their nearest neighbours and some sequences at random.
# Biological target: T1, SIX1-Q177R homeodomain (human, UniProt Q15475 108-198, Q177R)
# T1 sequence: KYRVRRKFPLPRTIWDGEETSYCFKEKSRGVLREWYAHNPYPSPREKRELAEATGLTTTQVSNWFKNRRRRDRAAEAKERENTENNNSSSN
# Assay: universal protein binding microarray; Universal all-10-mer PBM (8x60K, AMADID 030236), 300 nM GST-tagged protein, Alexa Fluor 488 anti-GST; buffer, salt, pH and temperature not stated (as in Berger); high values mean tight binding
# Settings: protein: ivt; tags: N-terminal GST; dsDNA, one strand shown
# Procedure, shortened: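 Homeodomains fused to GST were made by in vitro transcription/translation and measured by anti-GST western blot with a recombinant GST standard curve. At 300 nM final concentration, they were applied in duplicate to universal 'all 10-mer' protein binding microarrays (8×60K format).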
row,Sequence,binding signal [E-score]
1,AATACACG,0.379 ± 0.0262
2,ATACTACA,0.257 ± 0.011
3,ACTCCCAG,0.262 ± 0.038
4,CGTGTCAG,0.441 ± 0.0089
5,ACACCTCA,0.452 ± 0.0073
6,AACACGCA,0.396 ± 0.0109
7,GAATAACA,0.151 ± 0.00831
8,CCCCACTC,0.18 ± 0.00661
9,ATACACCA,0.47 ± 0.0019
10,ACCCTGGG,0.238 ± 0.00896
11,ATCGGCAC,0.175 ± 0.0126
12,AAAGGTGT,0.452 ± 0.0138
13,GGTGCTAC,0.183 ± 0.00715
14,AACACGTG,0.371 ± 0.00902
15,CACTGGCA,0.28 ± 0.0195
16,GGGGTCAC,0.29 ± 0.0253
17,CACCATTC,0.23 ± 0.0429
18,CCCAGACA,0.16 ± 0.0032
19,CGGTGCAA,0.259 ± 0.00579
20,AACACTCT,0.35 ± 0.036
21,TGTATCAA,0.158 ± 0.0316
22,CACCTACG,0.232 ± 0.0231
23,GCAAACAC,0.351 ± 0.00619
24,CACTCCTC,0.201 ± 0.00344
25,CACATTTC,0.186 ± 0.0176

row,Sequence,binding signal [E-score]
1,ACACGCTC,0.384 ± 0.0032
2,CCCGACCA,0.204 ± 0.0179
3,AGCGCGGG,0.2629 ± 0.0007
4,AACACCTT,0.452 ± 0.0164
5,ACACTAAG,0.337 ± 0.0137
6,CCAACTAC,0.151 ± 0.00402
7,ACTCCACT,0.263 ± 0.0258
8,GGGTCATA,0.237 ± 0.0329
9,GAGTGTTA,0.407 ± 0.0179
10,AAGGATAC,0.275 ± 0.00871
11,GGTGTCCA,0.48 ± 0.00796
12,ACACGAAA,0.302 ± 0.0196
13,TACACAAA,0.247 ± 0.0503
14,ACACTAGA,0.318 ± 0.0323
15,GGGGTCAA,0.253 ± 0.0228
16,CACGACAG,0.1738 ± 0.000629
17,CTAGTACA,0.245 ± 0.0089
18,ACACTGAT,0.374 ± 0.00694
19,CGTGACAC,0.454 ± 0.00689
20,AATCACAC,0.348 ± 0.00368
21,GTGTGTAA,0.337 ± 0.0168
22,CAGCACCC,0.188 ± 0.00201
23,GAAGTGTA,0.368 ± 0.0537
24,GAACCCAC,0.19 ± 0.0124
25,ACGATACC,0.3575 ± 0.00339

row,Sequence,binding signal [E-score]
1,ACCCGGGG,0.297 ± 0.0213
2,ACCATGAA,0.1618 ± 0.00147
3,ACGGTGCT,0.179 ± 0.0133
4,AGGGGACA,0.179 ± 0.0364
5,AACACTTA,0.328 ± 0.0332
6,AGTGTGAC,0.359 ± 0.00684
7,CCATGGGA,0.153 ± 0.052
8,AACACCTA,0.444 ± 0.00846
9,GTCCAACA,0.216 ± 0.00357
10,TGACCCCA,0.279 ± 0.0177
11,GATCACAC,0.324 ± 0.0116
12,CCCAAAAC,0.193 ± 0.0284
13,CCCACCCC,0.304 ± 0.0356
14,ACCCCTGA,0.2405 ± 0.00201
15,ATCCCGTG,0.228 ± 0.0211
16,CCCAGGCG,0.167 ± 0.0378
17,CACCGCAC,0.333 ± 0.0118
18,GAGATACC,0.225 ± 0.0222
19,GAGTACTC,0.1739 ± 0.000948
20,TGGGGTAA,0.26 ± 0.0142
21,GGTATCCA,0.3692 ± 0.00211
22,CTCACACC,0.393 ± 0.0106
23,AACAGGTG,0.327 ± 0.0196
24,CGGTGTGC,0.381 ± 0.0324
25,CAATAGGG,0.2 ± 0.0026

row,Sequence,binding signal [E-score]
1,CCATGACA,0.222 ± 0.0113
2,CACGAAAC,0.152 ± 0.0288
3,CACGAAGA,0.183 ± 0.0282
4,GGTCACAC,0.384 ± 0.0098
5,CACCTTGA,0.177 ± 0.00756
6,AGAACACC,0.459 ± 0.00494
7,GCACACCA,0.401 ± 0.0217
8,CAACACCG,0.46689 ± 0.000212
9,ACACCAAG,0.455 ± 0.0109
10,AACACAGT,0.158 ± 0.0584
11,CACCGCCG,0.375 ± 0.0128
12,CCACACCA,0.393 ± 0.0307
13,ACCGCCCC,0.157 ± 0.0585
14,CAGACACA,0.19 ± 0.0525
15,ACAGAGTG,0.184 ± 0.0479
16,ATACCGGA,0.178 ± 0.0104
17,CACCCTGC,0.293 ± 0.0291
18,ACTCCTGC,0.158 ± 0.00297
19,GCGTCCTA,0.168 ± 0.0119
20,CACGCCCC,0.29 ± 0.0136
21,GAGTCAGA,0.21 ± 0.0213
22,GCACCGAC,0.225 ± 0.017
23,CCACGACA,0.27 ± 0.00989
24,CGTGAACC,0.17 ± 0.0126
25,CCCCAATA,0.153 ± 0.00289

row,Sequence,binding signal [E-score]
1,CTTGCACC,0.166 ± 0.00933
2,AGGTGTGG,0.371 ± 0.0242
3,CAAAACAC,0.321 ± 0.0321
4,ACTCGGTG,0.368 ± 0.00838
5,GATATCCC,0.193 ± 0.0406
6,TCTTGACA,0.167 ± 0.0124
7,ACGTGTCT,0.337 ± 0.00126
8,CACACTGA,0.208 ± 0.0349
9,AGTGTTAC,0.387 ± 0.0129
10,CGGGTACC,0.16 ± 0.0136
11,AGCACCGA,0.197 ± 0.00674
12,AGTACCCC,0.2867 ± 0.00256
13,CACACGCG,0.296 ± 0.0321
14,AGGGAGTC,0.239 ± 0.00436
15,ATCCACAG,0.185 ± 0.0127
16,CAACACGC,0.363 ± 0.0087
17,ACCTACAC,0.4302 ± 0.00419
18,CCCACACG,0.2877 ± 0.0011
19,ACACTTAT,0.349 ± 0.02
20,GCGTATCC,0.176 ± 0.00656
21,AATGGTGT,0.4746 ± 0.00144
22,CGTACTCC,0.221 ± 0.003
23,AGCGAGTG,0.268 ± 0.0193
24,CACACGAA,0.217 ± 0.0302
25,CCACCCCA,0.267 ± 0.0424

row,Sequence,binding signal [E-score]
1,ACTTACAC,0.449 ± 0.0178
2,CGTACACG,0.405 ± 0.0112
3,GTGTAGTA,0.464 ± 0.0137
4,AGATACCA,0.192 ± 0.0243
5,CACTCTTA,0.164 ± 0.0568
6,AGGCACCA,0.178 ± 0.0251
7,GTTCTACA,0.239 ± 0.00598
8,AGTGTCCC,0.379 ± 0.0227
9,ATAAACAC,0.365 ± 0.0198
10,CCCTACAC,0.424 ± 0.00443
11,TAGCGACA,0.172 ± 0.00519
12,AACACCGA,0.4686 ± 0.00331
13,CCCTAGTC,0.167 ± 0.0143
14,AACCCCGA,0.232 ± 0.0298
15,AAACTAGA,0.163 ± 0.00455
16,CTTTACAC,0.431 ± 0.0203
17,ATGTACAC,0.435 ± 0.00667
18,GGCCACAC,0.233 ± 0.0102
19,ACGCTACA,0.161 ± 0.0151
20,CCTCGACA,0.218 ± 0.00226
21,CCTACACA,0.18 ± 0.0508
22,ACCCTCTC,0.164 ± 0.0166
23,GCGGGTTA,0.21 ± 0.00486
24,ACTCCTCT,0.174 ± 0.0278
25,AGGTATCC,0.344 ± 0.00693

row,Sequence,binding signal [E-score]
1,ACCCTACC,0.193 ± 0.0205
2,AGTTAAGA,0.155 ± 0.00537
3,CACCGAAG,0.283 ± 0.0113
4,GATACCAA,0.263 ± 0.0211
5,GTGTTTGA,0.35 ± 0.00533
6,CACACCAA,0.38 ± 0.0115
7,CGAAACCC,0.16 ± 0.0514
8,ACACAGCC,0.164 ± 0.059
9,AAGCACCG,0.175 ± 0.0203
10,ACGCCTCA,0.165 ± 0.0291
11,CCTGTGTA,0.192 ± 0.0408
12,GAAACACC,0.4545 ± 0.000905
13,CACTACGC,0.166 ± 0.0306
14,GTTGTACA,0.223 ± 0.0201
15,AGATACAC,0.424 ± 0.0151
16,GGTTAAAC,0.183 ± 0.0367
17,AGGGTATC,0.363 ± 0.0101
18,ACGCCGCC,0.153 ± 0.0249
19,CAACACCA,0.4741 ± 0.00414
20,GGTGTGCA,0.391 ± 0.0295
21,TAAGTGTA,0.373 ± 0.0287
22,ATACCCGA,0.241 ± 0.0123
23,GGTATCTA,0.216 ± 0.0361
24,ACTGGATC,0.155 ± 0.0197
25,GAATACAC,0.408 ± 0.0236

row,Sequence,binding signal [E-score]
1,ACTCCCCG,0.191 ± 0.00694
2,CGAACACG,0.3556 ± 0.00281
3,AGGGTACA,0.237 ± 0.00699
4,ATTGCGTG,0.183 ± 0.0294
5,GTGTGACA,0.436 ± 0.0156
6,GGGGCGTA,0.159 ± 0.0113
7,CAGAAGGG,0.157 ± 0.0162
8,CAGGAACA,0.259 ± 0.00612
9,CAAGCGTG,0.165 ± 0.0253
10,ACTGCGTG,0.29 ± 0.0171
11,GAGGGTTA,0.185 ± 0.00774
12,GCGTGTGA,0.347 ± 0.0138
13,GCGACCCC,0.212 ± 0.0261
14,CTTTGACA,0.219 ± 0.022
15,CACTAGGG,0.201 ± 0.0297
16,CCTACTCC,0.179 ± 0.0115
17,ACGTGTCC,0.347 ± 0.017
18,CACCATAC,0.3492 ± 0.0017
19,GAACACGA,0.3393 ± 0.000771
20,CGGGTAAC,0.2 ± 0.000757
21,ACCCGACG,0.208 ± 0.0142
22,AGAACACG,0.356 ± 0.0118
23,CCCCCCGC,0.248 ± 0.0302
24,ACTACTCC,0.163 ± 0.045
25,CCCGCCGC,0.184 ± 0.0289

row,Sequence,binding signal [E-score]
1,ACACGGGA,0.411 ± 0.00748
2,ACCCCCGG,0.305 ± 0.0423
3,CCGAGTCA,0.157 ± 0.00701
4,CTTACTCC,0.194 ± 0.0358
5,GGCGGATA,0.22 ± 0.0151
6,ATGCGACA,0.198 ± 0.03
7,AAACCCCT,0.178 ± 0.0353
8,GCGTTACA,0.201 ± 0.00911
9,CCTCAACA,0.204 ± 0.0178
10,GTGTTGGA,0.414 ± 0.0127
11,CACCGTGG,0.333 ± 0.0206
12,AATGCACC,0.162 ± 0.026
13,AACGCCGT,0.159 ± 0.0311
14,AGACCCCA,0.175 ± 0.0169
15,AGACACGG,0.377 ± 0.019
16,AGGTGACA,0.251 ± 0.0589
17,ACACCCTC,0.4743 ± 0.00338
18,ACCCTCCG,0.271 ± 0.0147
19,AAGTGTGT,0.215 ± 0.00375
